A short description of experiment [1]: ATG_TAL_CIS: Attagene CIS-FACTORIAL HepG2 Assay for human TAL Basal Promoter (AID 2282966).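 Also: background control endpoint measuring basal TAL promoter reporter mRNA not a specific factor.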 The following applies: HepG2 Attagene cis-factorial TAL promoter reporter; actives raise or lower the signal. In short, it runs like this: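 Readout: reporter mRNA, fluorescence by CE. System: HepG2, transient multi-reporter transfection, endogenous TF activity. Exposure: 24 h. Analysis: bidirectional, DMSO-normalized; background control.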

Experiment [2] can be described thus: ATG_TGFb_CIS: Attagene CIS-FACTORIAL HepG2 Assay for human Transforming Growth Factor (TGF) (AID 2282967). The settings on record: HepG2 Attagene CIS TGFb reporter, mRNA transcription; actives raise or lower the signal. In short, it runs like this:
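Liver HepG2 line, cis-factorial reporter panel, 24 h dosing. Quantitation: RT-PCR products labeled with 6-FAM, cut with HpaI, resolved by capillary electrophoresis; DMSO-referenced bidirectional analysis.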

The nature of experiment [3]: ATG_VDRE_CIS: Attagene CIS-FACTORIAL HepG2 Assay for human Vitamin D Receptor Element (VDRE) (AID 2282968). The following applies: HepG2 VDRE cis-reporter transcription, actives raise or lower the signal. In short, it runs like this:
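Reporter mRNA induction, quantified by capillary electrophoresis of fluorescently labelled RT-PCR products, was read 24 h after dosing HepG2 cells carrying transiently transfected cis-regulated reporter units; gain or loss relative to DMSO.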

Experiment [4] concerns the target X-box-binding protein 1 (Homo sapiens) (UniProt P17861). Nature of the experiment: ATG_Xbp1_CIS: Attagene CIS-FACTORIAL HepG2 Assay for human X-box Binding Protein 1 (XBP1) (AID 2282972). The following applies: HepG2 XBP1 cis-element reporter, Attagene multiplex; actives raise or lower the signal. In short, it runs like this:
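HepG2, transient MRTU transfection (cis-promoter driven), 24 h compound exposure. Total RNA → oligo(dT) RT → PCR → 6-FAM labeling → HpaI cut → CE. Bidirectional fit vs DMSO.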

Experiment [5] is described as follows: ATG_GAL4_TRANS: Attagene TRANS-FACTORIAL HepG2 Assay for GAL4 (Internal Marker) (AID 2282976; active = hit-call score of the fitted dose curve at least 0.9, where 1 is the maximum). The settings on record: HepG2 Attagene TRANS GAL4 internal marker reporter. In short, it runs like this:
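Fluorescence from capillary electrophoresis of labelled RT-PCR products quantifies reporter mRNA induction after 24 h dosing of HepG2 cells carrying transfected GAL4-UAS reporter transcription units. Vehicle DMSO serves as baseline.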

In experiment [6] the target is Glucocorticoid receptor (Homo sapiens) (UniProt P04150). The experiment can be described thus: ATG_GR_TRANS: Attagene TRANS-FACTORIAL HepG2 Assay for human Glucocorticoid Receptor (GR) (AID 2282978; active = hit-call score of the fitted dose curve at least 0.9, where 1 is the maximum;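 also: activators score as hits since higher reporter transcript over DMSO is fitted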). The settings on record: HepG2 Attagene TRANS GR reporter, mRNA transcription. In short, it runs like this:
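HepG2 cells transiently transfected with GAL4-UAS reporter units and exogenous GR-Gal4 chimera, dosed 24 h. Reporter mRNA by RT-PCR, FAM labeling, HpaI digest and capillary electrophoresis; gain-of-signal fit versus DMSO.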

Experiment [7] concerns the target Bile acid receptor (Homo sapiens) (UniProt Q96RI1). The experiment can be described thus: ATG_FXR_TRANS: Attagene TRANS-FACTORIAL HepG2 Assay for Farnesoid X Receptor (FXR) (AID 2282979; active = hit-call score of the fitted dose curve at least 0.9, where 1 is the maximum;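 also: hits raise reporter mRNA above DMSO so AC50 marks FXR activation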). The following applies: HepG2 Attagene TRANS FXR-GAL4 reporter transcription. The method in brief: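 Chimeric FXR-GAL4 activity in transiently transfected human HepG2 liver cells is scored as induction of reporter mRNA after 24 h of dosing. Detection uses RT-PCR with fluorescent labelling and capillary electrophoresis, with DMSO serving as baseline.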

The target in experiment [8] is Oxysterols receptor LXR-alpha (Homo sapiens) (UniProt Q13133). Nature of the experiment: ATG_LXRa_TRANS: Attagene TRANS-FACTORIAL HepG2 Assay for human Liver X Receptor alpha (LXRa) (AID 2282980; active = hit-call score of the fitted dose curve at least 0.9, where 1 is the maximum). The settings on record: HepG2 Attagene TRANS reporter, LXRa transactivation. The method in brief: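 Transient HepG2 transfectants, 24 h dosing, RT-PCR/CE mRNA reporter quantitation; gain-of-signal vs DMSO.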
Sequence of Oxysterols receptor LXR-alpha (Homo sapiens) (Q13133 whole entry, looked up): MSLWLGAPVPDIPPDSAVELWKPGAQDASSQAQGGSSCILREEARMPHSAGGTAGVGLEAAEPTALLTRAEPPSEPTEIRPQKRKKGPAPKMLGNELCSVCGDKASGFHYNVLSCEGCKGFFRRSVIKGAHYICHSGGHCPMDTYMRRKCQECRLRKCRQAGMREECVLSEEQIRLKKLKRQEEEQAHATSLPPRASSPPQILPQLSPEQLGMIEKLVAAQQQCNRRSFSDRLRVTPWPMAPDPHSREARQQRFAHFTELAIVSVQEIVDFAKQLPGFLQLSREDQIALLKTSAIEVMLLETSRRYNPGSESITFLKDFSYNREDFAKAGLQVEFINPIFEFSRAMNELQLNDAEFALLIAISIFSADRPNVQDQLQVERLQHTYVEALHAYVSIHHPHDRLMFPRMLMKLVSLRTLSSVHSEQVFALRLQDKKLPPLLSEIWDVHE

The target of experiment [9] is Oxysterols receptor LXR-beta (Homo sapiens) (UniProt P55055). Nature of the experiment: ATG_LXRb_TRANS: Attagene TRANS-FACTORIAL HepG2 Assay for human Liver X Receptor beta (LXRb) (AID 2282981; active = hit-call score of the fitted dose curve at least 0.9, where 1 is the maximum). The following applies: HepG2 Attagene TRANS GAL4-LXRb reporter, mRNA. In short, it runs like this: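 Transient transfection HepG2 (multiplexed RTUs, GAL4-UAS); NR-Gal4 chimera; 24 h exposure; RNA → RT-PCR → 6-FAM primer extension → HpaI → CE; increase vs DMSO.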

Experiment [10] in a line: ATG_M_06_TRANS: Attagene TRANS-FACTORIAL HepG2 Assay for M06 Transcription Factor (Internal Marker) (AID 2282983; active = hit-call score of the fitted dose curve at least 0.9, where 1 is the maximum;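 also: reporter transcript level by RT-PCR then capillary electrophoresis fluorescence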). The following applies: HepG2 Attagene TRANS M06 internal marker reporter. In short, it runs like this:
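Measured by capillary electrophoresis of fluorescently labelled RT-PCR products, this endpoint reflects reporter mRNA in HepG2 cells harbouring exogenous NR-GAL4 reporter constructs after 24 h exposure, with DMSO as baseline.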

Experiment [11] is described as follows: ATG_M_32_TRANS: Attagene TRANS-FACTORIAL HepG2 Assay for M32 Transcription Factor (Internal Marker) (AID 2282984; active = hit-call score of the fitted dose curve at least 0.9, where 1 is the maximum;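 also: transcript level of a background control reporter unit measured by RT-PCR and capillary electrophoresis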). The settings on record: HepG2 Attagene TRANS M32 internal marker reporter. The method in brief: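 Measures reporter mRNA induction in human HepG2 liver cells after 24 h chemical treatment. Transcripts from transiently transfected GAL4-UAS reporter units are amplified, fluorescently labelled and sized by capillary electrophoresis; gain of signal relative to DMSO.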

The target in experiment [12] is Nuclear receptor subfamily 4 group A member 2 (Homo sapiens) (UniProt P43354). The experiment can be described thus: ATG_NURR1_TRANS: Attagene TRANS-FACTORIAL HepG2 Assay for human Nuclear Receptor Related Protein 1 (NURR1) (AID 2282985; active = hit-call score of the fitted dose curve at least 0.9, where 1 is the maximum). The following applies: HepG2 Attagene TRANS reporter, mRNA readout. The method in brief:
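Transient transfection of HepG2, human liver cells, with multiple GAL4-UAS reporter transcription units. Cells dosed 24 h, RNA isolated, reverse-transcribed, PCR-amplified, FAM-labelled, HpaI-digested, sized by capillary electrophoresis. DMSO served as negative control.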

In experiment [13] the target is Transcriptional activator Myb (Homo sapiens) (UniProt P10242). Nature of the experiment: ATG_Myb_CIS: Attagene CIS-FACTORIAL HepG2 Assay for human Myeloblastosis (Myb) Proto-Oncogene Transcription Factor (AID 2282986). The settings on record: HepG2 Attagene CIS-FACTORIAL Myb reporter transcription; actives raise or lower the signal. In short, it runs like this:
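Transiently transfected HepG2 cells carrying a multiplexed cis-promoter reporter set report endogenous Myb activity after 24 h compound exposure. Reporter mRNA is read by RT-PCR with capillary electrophoresis of fluorescent products, fitted bidirectionally against DMSO.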

Experiment [14] addresses Nuclear respiratory factor 1 (Homo sapiens) (UniProt Q16656). The experiment can be described thus: ATG_NRF1_CIS: Attagene CIS-FACTORIAL HepG2 Assay for human Nuclear Respiratory Factor 1 (NRF1) Orphan Gene (AID 2282987). The following applies: HepG2 NRF1 cis-element reporter, Attagene multiplex; actives raise or lower the signal. In short, it runs like this:
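HepG2 cells transiently transfected with multiple cis-regulated reporter units, exposed 24 h. Reporter mRNAs measured by RT-PCR, fluorescent labelling, HpaI digestion and capillary electrophoresis; bidirectional fitting against DMSO.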

Experiment [15] is described as follows: ATG_NFI_CIS: Attagene CIS-FACTORIAL HepG2 Assay for human Nuclear Factor I (NFI) (AID 2282989). The following applies: HepG2 cis-regulatory reporter, NFI response element transcription; actives raise or lower the signal. The method in brief: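 Transfected HepG2 liver cells, exposed 24 h, supplied total RNA for oligo(dT) reverse transcription and reporter-specific PCR. Labelled, HpaI-cut fragments were sized by capillary electrophoresis; DMSO set the baseline for bidirectional fitting.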

The target in experiment [16] is Estrogen-related receptor gamma (Homo sapiens) (UniProt P62508). The experiment can be described thus: ATG_ERRg_TRANS: Attagene TRANS-FACTORIAL HepG2 Assay for human Estrogen-Related Receptor gamma (ERRg) (AID 2282977; active = hit-call score of the fitted dose curve at least 0.9, where 1 is the maximum;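 also: hits increase reporter signal over DMSO so potencies reflect activators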). The settings on record: HepG2 Attagene TRANS reporter, ERRg transactivation. In short, it runs like this:
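HepG2 cells transiently transfected with multiplexed GAL4-UAS reporter units driven by chimeric NR-Gal4 proteins; 24 h exposure. Reporter mRNA quantified by RT-PCR, fluorescent labelling, HpaI digestion and capillary electrophoresis; gain of signal vs DMSO.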

Experiment [17] addresses Hepatocyte nuclear factor 4-alpha (Homo sapiens) (UniProt P41235). The experiment can be described thus: ATG_HNF4a_TRANS: Attagene TRANS-FACTORIAL HepG2 Assay for human Hepatocyte Nuclear Factor 4 alpha (HNF4a) (AID 2282982; active = hit-call score of the fitted dose curve at least 0.9, where 1 is the maximum). The following applies: HepG2 HNF4a transactivation reporter, mRNA readout. The method in brief:
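Readout is fluorescent reporter-transcript fragments resolved by capillary electrophoresis after RT-PCR from HepG2 cells dosed for 24 h. Cells carried transfected GAL4-UAS reporter constructs measuring exogenous NR-GAL4 chimera activity; DMSO served as baseline.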

Results filed as inconclusive are left out. The source made the active and inactive calls. The calls were made as follows, unless noted: active = hit-call score of the fitted dose curve at least 0.9, where 1 is the maximum; inactive = score below 0.9.

Sequence of Bile acid receptor (Homo sapiens) (Q96RI1 whole entry, looked up, the tested form may be a part): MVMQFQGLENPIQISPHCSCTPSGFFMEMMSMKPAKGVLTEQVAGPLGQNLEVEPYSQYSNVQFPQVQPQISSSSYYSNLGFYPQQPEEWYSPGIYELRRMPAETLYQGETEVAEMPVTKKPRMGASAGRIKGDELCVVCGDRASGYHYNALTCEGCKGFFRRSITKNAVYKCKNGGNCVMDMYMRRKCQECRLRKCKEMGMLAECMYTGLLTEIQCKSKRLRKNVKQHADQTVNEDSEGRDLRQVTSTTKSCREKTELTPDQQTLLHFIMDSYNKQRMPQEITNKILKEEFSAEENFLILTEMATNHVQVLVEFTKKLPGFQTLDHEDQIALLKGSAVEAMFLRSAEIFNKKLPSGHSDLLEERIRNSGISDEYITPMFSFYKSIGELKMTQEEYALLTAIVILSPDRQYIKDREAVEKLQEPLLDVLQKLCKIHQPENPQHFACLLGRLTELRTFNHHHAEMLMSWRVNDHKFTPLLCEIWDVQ
Sequence of X-box-binding protein 1 (Homo sapiens) (P17861 whole entry, looked up): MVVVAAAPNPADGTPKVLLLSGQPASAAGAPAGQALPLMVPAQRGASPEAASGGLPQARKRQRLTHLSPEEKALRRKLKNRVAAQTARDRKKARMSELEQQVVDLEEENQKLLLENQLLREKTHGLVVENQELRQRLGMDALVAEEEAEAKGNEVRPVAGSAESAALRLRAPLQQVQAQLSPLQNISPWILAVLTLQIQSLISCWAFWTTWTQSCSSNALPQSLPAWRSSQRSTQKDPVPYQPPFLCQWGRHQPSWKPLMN
Sequence of Glucocorticoid receptor (Homo sapiens) (P04150 whole entry, looked up, the tested form may be a part): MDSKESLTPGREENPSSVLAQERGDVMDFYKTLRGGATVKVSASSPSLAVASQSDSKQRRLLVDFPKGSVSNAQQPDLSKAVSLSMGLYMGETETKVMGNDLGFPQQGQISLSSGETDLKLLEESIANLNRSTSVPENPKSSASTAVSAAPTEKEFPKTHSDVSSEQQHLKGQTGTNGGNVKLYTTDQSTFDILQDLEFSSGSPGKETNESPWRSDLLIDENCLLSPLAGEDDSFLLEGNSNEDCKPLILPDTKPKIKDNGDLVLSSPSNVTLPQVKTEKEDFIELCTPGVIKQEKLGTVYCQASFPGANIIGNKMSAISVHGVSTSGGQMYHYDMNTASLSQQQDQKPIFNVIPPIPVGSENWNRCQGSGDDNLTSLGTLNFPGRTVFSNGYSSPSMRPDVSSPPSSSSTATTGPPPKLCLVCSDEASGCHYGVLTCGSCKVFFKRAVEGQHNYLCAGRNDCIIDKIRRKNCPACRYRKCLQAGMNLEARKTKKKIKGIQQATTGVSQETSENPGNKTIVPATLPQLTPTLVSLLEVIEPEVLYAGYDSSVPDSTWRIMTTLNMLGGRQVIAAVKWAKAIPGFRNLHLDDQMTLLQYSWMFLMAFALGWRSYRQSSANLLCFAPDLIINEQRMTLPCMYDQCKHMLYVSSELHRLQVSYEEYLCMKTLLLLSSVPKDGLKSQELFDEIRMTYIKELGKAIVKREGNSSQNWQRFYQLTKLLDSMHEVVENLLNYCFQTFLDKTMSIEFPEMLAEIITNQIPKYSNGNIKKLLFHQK
Sequence of Estrogen-related receptor gamma (Homo sapiens) (P62508 whole entry, looked up, the tested form may be a part): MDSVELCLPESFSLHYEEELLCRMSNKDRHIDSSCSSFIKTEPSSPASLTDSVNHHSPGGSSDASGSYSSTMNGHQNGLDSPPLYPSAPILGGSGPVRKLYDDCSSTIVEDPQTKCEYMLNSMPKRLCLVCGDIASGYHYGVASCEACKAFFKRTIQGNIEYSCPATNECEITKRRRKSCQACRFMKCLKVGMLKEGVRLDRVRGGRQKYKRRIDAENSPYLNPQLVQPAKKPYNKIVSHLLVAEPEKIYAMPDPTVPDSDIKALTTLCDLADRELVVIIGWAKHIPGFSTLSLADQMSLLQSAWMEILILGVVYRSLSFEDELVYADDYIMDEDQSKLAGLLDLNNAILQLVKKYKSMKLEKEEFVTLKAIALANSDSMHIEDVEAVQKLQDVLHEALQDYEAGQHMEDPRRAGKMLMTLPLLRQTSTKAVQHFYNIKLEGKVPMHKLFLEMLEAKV
Sequence of Transcriptional activator Myb (Homo sapiens) (P10242 whole entry, looked up): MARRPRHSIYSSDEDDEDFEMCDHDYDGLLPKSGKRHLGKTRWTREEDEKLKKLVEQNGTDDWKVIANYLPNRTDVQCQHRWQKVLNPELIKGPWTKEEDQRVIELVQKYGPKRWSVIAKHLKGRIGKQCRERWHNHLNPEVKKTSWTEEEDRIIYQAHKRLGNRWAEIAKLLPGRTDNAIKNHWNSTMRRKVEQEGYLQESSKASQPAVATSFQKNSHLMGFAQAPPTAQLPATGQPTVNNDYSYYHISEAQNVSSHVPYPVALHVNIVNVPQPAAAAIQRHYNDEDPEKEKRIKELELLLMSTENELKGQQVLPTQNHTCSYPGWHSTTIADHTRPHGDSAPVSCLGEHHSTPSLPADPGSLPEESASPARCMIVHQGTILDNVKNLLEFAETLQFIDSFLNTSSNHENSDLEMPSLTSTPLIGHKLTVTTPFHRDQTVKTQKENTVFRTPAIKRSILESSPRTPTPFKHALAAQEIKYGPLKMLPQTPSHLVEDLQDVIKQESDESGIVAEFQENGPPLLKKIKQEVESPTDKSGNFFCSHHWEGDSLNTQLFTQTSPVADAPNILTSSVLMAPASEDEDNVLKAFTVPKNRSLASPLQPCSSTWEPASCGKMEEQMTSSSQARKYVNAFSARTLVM
Sequence of Nuclear receptor subfamily 4 group A member 2 (Homo sapiens) (P43354 whole entry, looked up, the tested form may be a part): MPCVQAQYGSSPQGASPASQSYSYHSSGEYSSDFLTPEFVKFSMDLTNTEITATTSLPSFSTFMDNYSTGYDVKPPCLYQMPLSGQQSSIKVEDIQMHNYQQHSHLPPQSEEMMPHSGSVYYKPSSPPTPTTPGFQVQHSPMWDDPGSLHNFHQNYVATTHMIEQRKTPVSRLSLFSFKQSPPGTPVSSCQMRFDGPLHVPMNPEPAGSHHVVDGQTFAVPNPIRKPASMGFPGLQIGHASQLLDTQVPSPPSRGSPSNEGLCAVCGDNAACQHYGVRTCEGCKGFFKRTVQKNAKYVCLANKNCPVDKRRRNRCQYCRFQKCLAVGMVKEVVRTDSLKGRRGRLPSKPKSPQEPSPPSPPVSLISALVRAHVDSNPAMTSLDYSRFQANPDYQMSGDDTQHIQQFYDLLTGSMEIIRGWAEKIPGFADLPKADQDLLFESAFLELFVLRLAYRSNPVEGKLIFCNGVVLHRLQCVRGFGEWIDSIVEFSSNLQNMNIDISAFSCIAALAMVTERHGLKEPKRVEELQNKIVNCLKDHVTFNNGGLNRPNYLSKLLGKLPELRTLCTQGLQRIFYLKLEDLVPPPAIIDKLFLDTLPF
Sequence of Hepatocyte nuclear factor 4-alpha (Homo sapiens) (P41235 whole entry, looked up, the tested form may be a part): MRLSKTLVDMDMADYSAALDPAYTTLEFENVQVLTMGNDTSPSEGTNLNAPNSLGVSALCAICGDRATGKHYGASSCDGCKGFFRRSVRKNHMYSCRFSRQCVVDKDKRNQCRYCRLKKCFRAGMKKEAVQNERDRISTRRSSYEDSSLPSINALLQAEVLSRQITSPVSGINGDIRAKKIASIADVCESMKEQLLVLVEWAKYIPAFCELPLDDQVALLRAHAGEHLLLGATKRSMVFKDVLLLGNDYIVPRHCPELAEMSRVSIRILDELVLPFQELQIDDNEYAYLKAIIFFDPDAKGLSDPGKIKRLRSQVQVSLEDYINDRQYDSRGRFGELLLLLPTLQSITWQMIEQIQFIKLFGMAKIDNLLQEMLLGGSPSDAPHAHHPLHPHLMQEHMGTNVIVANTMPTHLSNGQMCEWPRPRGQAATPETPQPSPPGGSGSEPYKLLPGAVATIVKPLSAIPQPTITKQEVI
Sequence of Nuclear respiratory factor 1 (Homo sapiens) (Q16656 whole entry, looked up): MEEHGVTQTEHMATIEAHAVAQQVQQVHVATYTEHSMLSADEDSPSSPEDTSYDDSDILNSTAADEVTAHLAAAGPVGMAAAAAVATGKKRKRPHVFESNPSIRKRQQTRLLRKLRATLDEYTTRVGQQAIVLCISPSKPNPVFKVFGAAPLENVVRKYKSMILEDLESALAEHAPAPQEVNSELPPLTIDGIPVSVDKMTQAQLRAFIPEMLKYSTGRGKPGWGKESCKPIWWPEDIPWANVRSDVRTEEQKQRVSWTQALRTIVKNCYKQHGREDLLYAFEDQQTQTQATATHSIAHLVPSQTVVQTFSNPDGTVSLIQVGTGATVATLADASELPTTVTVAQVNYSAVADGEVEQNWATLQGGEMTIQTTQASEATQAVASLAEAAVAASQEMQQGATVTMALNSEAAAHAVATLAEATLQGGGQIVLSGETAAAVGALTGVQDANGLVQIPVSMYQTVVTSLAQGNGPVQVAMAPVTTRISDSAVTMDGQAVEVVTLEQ

`C=CC(C)(O)CCC=C(C)C` (stereo not drawn): the outcome in experiment [1], in [2], in [3], in experiment [4], in [5] and in [6] was inactive. Also, the call in experiment [7], in experiment [8], in [9], in experiment [10], in experiment [11] and in [12] was inactive. In addition, the outcome in experiment [13], in experiment [14] and in experiment [15] was inactive.
In the case of `C=C1C[C@]23C[C@@]1(O)CC[C@H]2[C@@]12C=C[C@H](O)[C@@](C)(C(=O)O1)[C@H]2[C@@H]3C(=O)O`, the outcome in experiment [1], in experiment [2], in experiment [3], in experiment [4], in [16] and in experiment [6] was inactive. The compound was called inactive in experiment [8], in experiment [17], in experiment [10], in [14] and in experiment [15].
In the case of `CC1CCC(C(C)C)C(O)C1` (stereo not drawn), the call in experiment [1], in experiment [2], in [3], in [4], in [5] and in experiment [7] was inactive. Besides, the compound was called inactive in [8], in [9], in experiment [10], in [12] and in [14].
On to `CC(C)CCCCCCc1ccc(OCCOCCO)cc1`, for which the compound was called inactive in experiment [1], in experiment [2], in experiment [3], in experiment [4], in experiment [16] and in experiment [10]. For the same compound, the compound was called inactive in [13], in experiment [14] and in experiment [15].
In the case of `CC(C=O)Cc1ccc(C(C)(C)C)cc1` (stereo not drawn), the outcome in [1], in experiment [2], in [3], in experiment [4], in experiment [6] and in experiment [7] was inactive. Further, the result in experiment [8], in experiment [9], in experiment [10], in [11], in [13] and in [14] was inactive. Further, in experiment [15], the result was inactive.
As to `CCC(C)=O`, the call in [1], in [2], in [3], in experiment [4], in experiment [5] and in [16] was inactive. In addition, the result in experiment [6], in experiment [7], in experiment [17], in [10], in experiment [13] and in experiment [14] was inactive. Besides, the compound was classed as inactive in experiment [15].
`CCOc1ccccc1O`: the compound was called inactive in experiment [1], in experiment [2], in experiment [3], in experiment [4], in experiment [5] and in experiment [9]. Moreover, the result in experiment [17], in [10], in [11], in experiment [12], in experiment [13] and in experiment [14] was inactive. Besides, the compound was classed as inactive in experiment [15].
For orientation: AC50 means the concentration giving half of the maximal activity seen. For the compound `O=C(CS)OCCOC(=O)CS`, the results for the AC50 in experiment [1] and in experiment [12] were 62.2 µM (active) and 52.4 µM (active), respectively. Also, the outcome in experiment [2], in experiment [3], in experiment [4], in experiment [5], in experiment [7] and in [17] was inactive. Also, the compound was called inactive in experiment [10], in experiment [13], in experiment [14] and in [15].
Consider `O=C1OC(=O)c2c(Br)c(Br)c(Br)c(Br)c21`, for which the compound was called inactive in experiment [1], in experiment [2], in [3], in experiment [4], in experiment [5] and in experiment [9]. The compound was classed as inactive in experiment [10], in experiment [11], in [12], in experiment [13], in experiment [14] and in experiment [15].
On to `CC1C2CC(CC2C2CCCC(O)C2)C1(C)C` (stereo not drawn), for which the outcome in [1], in [2], in [3], in [4], in experiment [5] and in experiment [6] was inactive. The compound was classed as inactive in experiment [10], in [11], in [12], in experiment [13], in [14] and in experiment [15]. The AC50 in experiment [7] was 58.4 µM (active); in experiment [8], 33.4 µM (active).

The record behind these values is PubChem BioAssay (EPA / NIEHS).
